According to PubChem BioAssay:

What follows are compounds tested against Focal adhesion kinase 1 (Homo sapiens) (UniProt Q05397) (assay: PTK2 protein binding on printed compound slides – biochemical, small-molecule microarray, 635/667 nm fluorescence, BSA, DTT, primary screen (AID 1130;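 further: composite of spot emission at 667 nm and signal to noise over triplicate slides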)). Conditions: 635 nm fluorescence, higher = more signal.
Chain of Focal adhesion kinase 1 (Homo sapiens) (Q05397 whole entry, looked up): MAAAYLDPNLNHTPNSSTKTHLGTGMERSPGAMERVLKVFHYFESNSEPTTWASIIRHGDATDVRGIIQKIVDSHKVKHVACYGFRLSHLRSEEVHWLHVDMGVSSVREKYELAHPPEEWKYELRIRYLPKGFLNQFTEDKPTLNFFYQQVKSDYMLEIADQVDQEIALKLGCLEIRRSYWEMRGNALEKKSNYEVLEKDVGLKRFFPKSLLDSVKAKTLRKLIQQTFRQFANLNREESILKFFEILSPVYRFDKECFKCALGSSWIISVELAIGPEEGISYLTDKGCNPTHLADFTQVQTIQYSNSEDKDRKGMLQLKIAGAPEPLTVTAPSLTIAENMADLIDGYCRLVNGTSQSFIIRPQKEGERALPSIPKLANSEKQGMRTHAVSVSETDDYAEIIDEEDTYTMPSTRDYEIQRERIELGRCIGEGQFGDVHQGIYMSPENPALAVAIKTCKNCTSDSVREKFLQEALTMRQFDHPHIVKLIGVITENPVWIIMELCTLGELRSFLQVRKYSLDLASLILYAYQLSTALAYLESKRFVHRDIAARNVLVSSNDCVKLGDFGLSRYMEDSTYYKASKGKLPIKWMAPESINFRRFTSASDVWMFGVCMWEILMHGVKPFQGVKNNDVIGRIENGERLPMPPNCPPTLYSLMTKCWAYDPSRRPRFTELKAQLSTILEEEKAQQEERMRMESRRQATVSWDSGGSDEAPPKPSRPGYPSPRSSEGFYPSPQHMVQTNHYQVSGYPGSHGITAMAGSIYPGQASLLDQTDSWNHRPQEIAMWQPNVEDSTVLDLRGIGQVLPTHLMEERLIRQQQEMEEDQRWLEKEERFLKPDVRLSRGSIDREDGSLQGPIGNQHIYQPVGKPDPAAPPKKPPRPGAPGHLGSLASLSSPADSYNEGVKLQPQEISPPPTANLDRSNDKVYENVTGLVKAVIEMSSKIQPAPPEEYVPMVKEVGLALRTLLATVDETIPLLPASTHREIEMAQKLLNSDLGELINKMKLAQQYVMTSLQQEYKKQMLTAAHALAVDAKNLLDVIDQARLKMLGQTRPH

Row | Structure (SMILES) | composite z-score
1 | Cn1c(=O)n2n(c1=O)[C@H]1[C@H](O)[C@@H]3O[C@@H]3C(=O)[C@H]1CC2 | -0.515
2 | O=C1C[C@@H](O)[C@@H](O)[C@@H]2[C@@H]3C(=O)N(C[C@@H]4CCCO4)C(=O)[C@@H]3CC[C@@H]12 | 0.181
3 | COc1ccc(O[C@H]2C=C[C@@H](c3ccccc3)O[C@@H]2CON=C2[C@H]3CCn4c(=O)n(-c5ccccc5)c(=O)n4[C@H]3[C@H](O)[C@@H]3O[C@H]23)cc1 | 0.0673

What follows are compounds tested on Fibrinogen (Alexa647-labelled) (assay: Alexa647-fibrinogen binding to printed small molecules – biochemical, small-molecule microarray, 635/667 nm fluorescence, artefact control for SMM control-protein annotation, profiling panel (AID 1131;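 further: z-score merges 667 nm fluorescence with per-spot signal-to-noise over triplicate slides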)). Conditions: fibrinogen-A647 binding fluorescence, higher = more signal.

Row | Structure (SMILES) | composite z-score
4 | CC(C)CCN1CCc2nc(COc3ccccc3)c3c(c2C1)CO[C@@H](C)C3 | 0.602
5 | O=C(NN=C1C[C@@H](O)[C@@H](O)[C@@H]2[C@@H]3C(=O)N(Cc4ccccc4)C(=O)[C@@H]3CC[C@@H]12)OCc1ccccc1 | 0.272
6 | CO[C@@H]1COC(=O)[C@@H](C)COC(=O)[C@@H](C)NC(=O)CC=C[C@@H]1C | -1.27
7 | CO[C@@H]1COC(=O)CC=C[C@@H](C)[C@@H]2C=C[C@H](O)[C@@H](COC(=O)CC=C[C@H]1C)O2 | -0.616
8 | COC(=O)[C@@H]1CC[C@H](C)[C@@H](c2ccc(C)cc2)N1C(=O)c1ccc(C=NO[C@H](C)c2cn([C@H](CO)Cc3ccccc3)nn2)cc1 | -0.466
9 | CCC=CCCC(OC(=O)c1ccc(Br)cc1)C1=CCCCC1=O (configuration not stated) | -0.997
10 | CO[C@H]1COC(=O)[C@@H](C)COC(=O)[C@H](COCc2ccccc2)NC(=O)CC=C[C@H]1C | -0.785
11 | CCOC(=O)CCN1C(=O)[C@H]2[C@H]3[C@H](O)[C@H](O)CC(=NOCC(C)C)[C@H]3CC[C@H]2C1=O | 0.416
12 | C#CCCCON=C1C[C@@H](O)[C@@H](O)[C@@H]2[C@@H]3C(=O)N(CC)C(=O)[C@@H]3CC[C@@H]12 | 0.0609
